# Assay outcomes as filed in PubChem BioAssay.
# Shown are actives, neighbours in structure and some others; about 19% of the full set was active somewhere.
# VP16 counter: Gal4-VP16 reporter inhibition counter-screen; 3.5% of 310,000 active; AID 2546; Drosophila S2 Gal4-VP16 UAS-luciferase, luminescence, 20 h; Potency, µM (highest dose often 53.6 µM), without a hit: top-dose activity, negative = inhibition, usual class: inhibitors;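 also: Gal4-VP16 expression switched on by copper sulfate through the metallothionein promoter; nearly all actives have a fitted effect of over 50% in size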
# TDP1 inh: blocks human tyrosyl-DNA phosphodiesterase 1; Q9NUW8; recombinant TDP1, AlphaScreen DNA substrate cleavage; Potency, µM (top dose mostly 130 µM), inactives show top-dose activity change, negative = inhibition, actives largely listed as inhibitors; 0.28% of 350,000 active; AID 485290; also: nearly all actives have a fitted effect of over 40% in size
# Target sequence (Q9NUW8 whole entry, looked up): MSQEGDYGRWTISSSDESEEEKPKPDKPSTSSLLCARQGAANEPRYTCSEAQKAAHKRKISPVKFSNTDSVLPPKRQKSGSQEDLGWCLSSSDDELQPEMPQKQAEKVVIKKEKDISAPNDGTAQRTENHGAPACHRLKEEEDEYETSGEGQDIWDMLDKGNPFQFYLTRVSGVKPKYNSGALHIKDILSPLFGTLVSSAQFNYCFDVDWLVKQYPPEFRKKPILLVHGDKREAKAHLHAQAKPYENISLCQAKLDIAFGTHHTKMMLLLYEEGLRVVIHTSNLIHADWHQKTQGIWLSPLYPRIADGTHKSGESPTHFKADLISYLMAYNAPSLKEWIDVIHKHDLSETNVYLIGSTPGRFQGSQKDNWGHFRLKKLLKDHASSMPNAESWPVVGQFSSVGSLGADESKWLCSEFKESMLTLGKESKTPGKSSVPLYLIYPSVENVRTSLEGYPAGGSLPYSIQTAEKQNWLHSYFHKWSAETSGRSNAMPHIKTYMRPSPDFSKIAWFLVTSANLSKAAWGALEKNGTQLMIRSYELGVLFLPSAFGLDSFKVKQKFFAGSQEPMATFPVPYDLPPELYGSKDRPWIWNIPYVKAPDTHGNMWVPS
#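 AlphaScreen read-out: signal falls as enzyme removes the 3' tyrosine-FITC from a 5'-biotinylated DNA oligo (15 nM, 5 min, RT). Enzyme was E. coli-made recombinant Tdp1 at 1 nM, exposed to compound for 15 min beforehand; beads 10 ug/ml, 10 min.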
# DT40 TDP1 CPT: DT40-hTDP1 cell growth loss with CPT; chicken DT40 Tdp1-/-;hTDP1 cells + 20 nM CPT, ATP luminescence, 48 h; Potency, µM (series often up to 46.2 µM), for inactives: at the highest dose activity change, negative = growth inhibition, most hits filed as inhibitors; 12% of 420,000 active; AID 686979; also: nearly all actives have a fitted effect of over 55% in size
#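 Cell growth measured by CellTiter-Glo luminescence after a minimum 48 h, 37 C compound exposure with 20 nM CPT in Tdp1-knockout DT40 cells stably expressing hTDP1, seeded 400/well; qHTS titration format.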
# DT40 TDP1 no CPT: qHTS for Inhibitors of human tyrosyl-DNA phosphodiesterase 1 (TDP1): qHTS in cells in absence of CPT. DT40 Tdp1-/- hTDP1 cells, no CPT, ATP luminescence, 48 h. Potency, µM (doses to about 46.2 µM), for the others: at the highest dose activity change, negative = growth inhibition, most hits filed as inhibitors. 15% of 420,000 active. AID 686978, 2013; also: nearly all actives have a fitted effect of over 55% in size
#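 Compound effects on proliferation are scored in DT40 Tdp1-/-;hTDP1 cells in the absence of CPT. ATP levels (CellTiter-Glo luminescence) are recorded after a ≥48 hr, 37 °C incubation.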
# RORgamma inh: ROR gamma (mouse) transcription inhibition; 5.4% of 310,000 active; Potency, µM (doses to about 53.6 µM), without a hit: at the top dose activity change, negative = inhibition, most hits filed as inhibitors; AID 2551; P51450; Drosophila S2 Gal4-RORgamma UAS-luciferase reporter, 20 h; also: nearly all actives have a fitted effect of over 60% in size
#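 Schneider cells (Drosophila), stable Gal4 DBD–ROR gamma + UAS-luc; 1 hr cmpd preincubation; Cu2+ induction 700 uM final; 20 hr ambient; luminescence.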
# Active calls of the source: *; ? = inconclusive; . = no result shown; [ ] = dose if it differs, or a comment. Calls follow the shape of the dose curve; as a rule, active = well fitted curve in the direction sought with a large enough effect; inconclusive = small, poorly fitted or top-dose-only effect, or another doubt; inactive = no such curve, though single readings can be large; an effect the other way counts as inactive or inconclusive. % is scaled to controls: 0 for no effect and ±100 for the full control effect; potency is read from the fitted curve at half-maximal effect.
SMILES,VP16 counter,TDP1 inh,DT40 TDP1 CPT,DT40 TDP1 no CPT,RORgamma inh
Cc1nnc(N2CCCC(C(=O)NCc3ccccc3F)C2)c2nn(-c3ccccc3)c(C)c12 (stereo not drawn),0.2%,3.2%,?,0.9%,0.0%
CCOC(=O)c1cnc(-n2nc(C)cc2C)nc1Nc1ccc(O)cc1,-3.8%,0.0%,2.31µM*,2.91µM*,-40.5%
CCOC(=O)Nc1cccc(Cl)c1C,5.2%,4.0%,-4.6%,-10.4%,0.8%
COc1cccc(OCc2cc(C(=O)N3CCN(C)C(c4ccccc4)C3)no2)c1 (stereo not drawn),14.1%,4.5%,25.9µM*,?,32.6%
Cc1ccc(CNc2ncnc3onc(C)c23)cc1,.,3.2%,16.4µM*,14.6µM*,.
CCOC(=O)c1cc([N+](=O)[O-])sc1NC(=O)c1ccc(S(=O)(=O)N2CC3(C)CC2CC(C)(C)C3)cc1 (stereo not drawn),-1.6%,2.6%,2.31µM*,2.59µM*,16.2%
COc1ccc(C(=O)N2CCC3(CC2)CCN(c2ncccn2)CC3)cc1,-9.8%,.,2.6%,-26.2%,3.2%
Cc1c(C(=O)N(C)C2CCCCC2)sc2ncnc(N3CCN(c4ccccc4)CC3)c12,?,4.3%,13µM*,14.6µM*,?
O=C(CCCOc1ccc(Cl)cc1Cl)NCc1ccncc1,-14.5%,2.8%,7.6%,?,1.6%
O=C(c1ccc(COc2ccccc2Cl)o1)N1CCOCC1,-17.0%,8.3%,-4.1%,-16.9%,14.2%
O=[N+]([O-])c1ccccc1S(=O)(=O)Oc1ccccc1/C=N/n1cnnc1,0.8%,0.0%,?,16.4µM*,-26.0%
C/C(=N\NC(=O)c1ccccc1)c1ccc2c(c1)OCO2,?,?,-5.6%,-7.9%,20.1%
CC(=O)Oc1ccc(N2C(=O)C3C(C2=O)C2(C)C=CC3(C)O2)cc1 (stereo not drawn),4.47µM*,8.6%,.,.,3.98µM*
CCCn1cc(S(=O)(=O)c2ccc(CC)cc2)c(=O)c2cc(F)c(N(CC)CC)cc21,.,6.2%,8.2µM*,9.2µM*,.
CCOC(=O)c1ccc(Oc2c(C)oc3cc(OS(C)(=O)=O)ccc3c2=O)cc1,-3.2%,-2.7%,16.4µM*,16.4µM*,?
CC(C)Cn1c(-c2cccc(Br)c2)nc2ccccc21,.,0.0%,?,?,.
O=C(C[n+]1ccn(CCCNP2(=O)C=C(c3ccccc3)OC(c3ccccc3)=C2)c1)c1cccs1,-3.5%,5.0%,14.6µM*,-19.9%,31.2%
CC(C)(C)c1ccc(-c2noc(C(=O)NN)n2)cc1,-27.7%,7.5%,9.6%,?,10µM*
CCCCN(C(=O)c1cc2c(s1)CCC2)c1c(N)n(CC(C)C)c(=O)[nH]c1=O,.,-5.5%,0.1%,4.4%,.
COc1ccc(NC(=O)C2Cc3c(-c4ccc(NC(C)=O)cc4)ccnc3O2)cn1 (stereo not drawn),.,.,8.2µM*,11.6µM*,.
CCc1nnc(NC(=O)c2ccc3ccccc3n2)s1,-1.6%,11.4%,?,18.4µM*,3.1%
CCN1C(=O)C(Cc2nc3ccccc3c(=O)n2-c2ccccc2)c2cc(Br)ccc21 (stereo not drawn),.,0.0%,5.8µM*,5.8µM*,.
CCOc1cc(NC(=O)c2ccccc2OC)c(OCC)cc1NC(=O)c1ccccc1,-15.7%,.,?,?,27.0%
Cc1ccnc(NC(=O)Nc2ccc(F)cc2)c1,-14.1%,2.2%,-16.8%,-4.4%,?
O=C(NCCOc1ccccc1F)c1cccc(S(=O)(=O)N2CCN(c3ccccc3)CC2)c1,.,-15.0%,?,25.9µM*,.
COc1ccc(C(=O)CCN2CCN(c3ccccc3F)CC2)cc1,?,5.1%,4.61µM*,3.66µM*,33.6%
Cc1ccc([C@H]2C[C@H](O)[C@@H](n3cc(C4CC4)nn3)CN2Cc2cccs2)cc1,.,.,9.2µM*,11.6µM*,.
COc1cc(CCc2ccccc2)c(C(=O)O)c(O)c1C/C=C(/C)CCC=C(C)C,.,-2.7%[56.1 µM],?,16.4µM*,.
